Source: PubChem BioAssay (Broad Institute)
Rows were chosen to be rich in hits. Some 6.8% of all compounds tested hit in one or more screens of this group.
C diff HTS: inhibitors of Clostridium difficile growth. Clostridium difficile clinical isolate growth, OD600, 24 h; stronger effect = lower value. 86,000 compounds, 0.25% hits. growth activity, negative = inhibition, % at 16 µg/mL (by protocol);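 active = mean growth activity at or below -80% and every replicate also at or below -80%; inconclusive = mean at or below -80% but some replicate above -80%; inactive = mean growth activity above -80%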;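 note: 0% = DMSO wells and -100% = levofloxacin 16 µg/mL wells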
T cruzi growth-1: blocks T. cruzi growth in NIH3T3 culture | 77,000 compounds, 5.9% hits | T. cruzi beta-gal in NIH3T3, GalScreen luminescence, 90 h | inhibition, % at 8.34 µM;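 active = mean inhibition above about 93%, with at least 55% of replicates each passing it, limit read from the data, passing the limit was not always enough; inconclusive = only one of those two conditions holds; inactive = neither condition holds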
Pf Dd2 inh: P. falciparum Dd2 growth inhibition. activity change, % at 10 µM. 94,000 compounds, 2.3% hits. AID 1159554. SYBR Green, 72 h; stronger effect = lower value; in the data active = activity change below about -80%; inconclusive = no clear call, values can overlap the other calls
T cruzi growth-2: Trypanosoma cruzi proliferation inhibition | shares compounds with T cruzi growth-1 | T. cruzi beta-gal in NIH3T3, GalScreen luminescence, 90 h | inhibition, % at 8.35 µM | 5,600 compounds, 72% hits;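 active = mean replicate inhibition above about 95% and at least 55% of replicates individually reaching it, limit read from the data; inconclusive = only one of the two criteria is met; inactive = neither criterion is met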
T cruzi growth-3: inhibitors of T. cruzi proliferation. shares compounds with T cruzi growth-1. AID 651740. 5,600 compounds, 21% hits. inhibition, % at 2.09 µM. T. cruzi beta-gal in NIH3T3, GalScreen luminescence, 90 h;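 active = mean inhibition above about 95%, with at least 55% of replicates also reaching it, limit read from the data; inconclusive = meets just one of the two conditions; inactive = meets neither condition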;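 note: plate controls were neutral control median for no effect and positive control median for full effect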
3T3 cytotox: cytotoxicity in mouse NIH/3T3 fibroblasts; 5,600 compounds, 14% hits; cytotoxicity (signal decrease), % at 8.35 µM; NIH/3T3 viability, CellTiter-Glo ATP luminescence, 90 h; shares compounds with T cruzi growth-1; AID 651742;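 active = mean signal decrease across replicates above about 35% based on untreated-well scatter, with enough replicates individually passing, limit read from the data; inconclusive = no rule stated though some were filed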;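 note: 0% = median of neutral control wells and 100% = median of positive control wells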
3T3 cytotox 2: NIH/3T3 (mouse) viability loss. 5,600 compounds, 56% hits. shares compounds with T cruzi growth-1. NIH/3T3 viability, CellTiter-Glo ATP luminescence, 90 h. inhibition, % at 24.9 µM. AID 651744;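 active = mean loss of cell viability signal at or above a set limit, and enough replicates individually reaching it; inconclusive = meets only the mean limit or only the replicate share; inactive = meets neither condition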;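 note: 0% = median of neutral control wells and 100% = median of positive control wells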
Starred values were filed as active, the others as inactive.

Results for COc1ccccc1CNC(=O)C[C@@H]1C[C@@H]2c3cc(NC(=O)NC4CCCC4)ccc3O[C@@H]2[C@@H](CO)O1 ?
C diff HTS: 2; T cruzi growth-1: 111*; Pf Dd2 inh: -8; T cruzi growth-2: 85; T cruzi growth-3: 1; 3T3 cytotox: -21; 3T3 cytotox 2: -1

How did COc1ccc(NC(=O)Nc2ccc3c(c2)C(=O)N([C@H](C)CO)C[C@@H](C)[C@H](CN(C)S(=O)(=O)c2ccc(C)cc2)OCCCC[C@H](C)O3)cc1 do in these assays?
T cruzi growth-1: 72; Pf Dd2 inh: -67

Results for C[C@@H]1CN([C@H](C)CO)S(=O)(=O)c2ccc(-c3ccncc3)cc2O[C@@H]1CN(C)S(=O)(=O)c1ccccc1F ?
C diff HTS: 4; Pf Dd2 inh: -30

What do the screens show for `COc1cccc(S(=O)(=O)N(C)C[C@@H]2Oc3cc(C#CCC(C)C)ccc3S(=O)(=O)N([C@@H](C)CO)C[C@@H]2C)c1`?
C diff HTS: 28; T cruzi growth-1: inconclusive; Pf Dd2 inh: -72; T cruzi growth-2: inconclusive; T cruzi growth-3: 112*; 3T3 cytotox: 5; 3T3 cytotox 2: 9

Results for C/C=C/c1cnc2c(c1)C(=O)N([C@@H](C)CO)C[C@H](C)[C@@H](CN(C)C(=O)Nc1ccccc1F)O2 ?
C diff HTS: 1; T cruzi growth-1: 0; Pf Dd2 inh: -12

How did C[C@@H]1CN([C@H](C)CO)C(=O)c2cc(NC(=O)CCC(F)(F)F)ccc2O[C@@H](C)CCCCO[C@@H]1CN(C)Cc1ccc(Cl)c(Cl)c1 do in these assays?
C diff HTS: 16; T cruzi growth-1: 64; Pf Dd2 inh: -30

How did C[C@@H]1CCCCO[C@H](CN(C)C(=O)Nc2ccc3c(c2)OCO3)[C@H](C)CN([C@@H](C)CO)C(=O)c2cc(N(C)C)ccc2O1 do in these assays?
C diff HTS: -3; T cruzi growth-1: 72

What do the screens show for `C[C@@H]1CCCCO[C@@H](CN(C)C(=O)Nc2ccc3c(c2)OCO3)[C@H](C)CN([C@H](C)CO)C(=O)c2cc(NC(=O)Nc3ccc(C(F)(F)F)cc3)ccc2O1`?
C diff HTS: 17; T cruzi growth-1: 87; Pf Dd2 inh: -43

Results for CCCC#Cc1ccc([C@@H]2[C@H]3CN(C(=O)c4ccc(F)cc4)CC(=O)N3[C@H]2CO)cc1 ?
C diff HTS: -2; Pf Dd2 inh: -62

How did COc1ccccc1CNC(=O)C[C@@H]1C[C@@H]2c3cc(NC(=O)Nc4ccc(C(F)(F)F)cc4)ccc3O[C@@H]2[C@H](CO)O1 do in these assays?
C diff HTS: 6; T cruzi growth-1: 125*; Pf Dd2 inh: -24; T cruzi growth-2: 111*; T cruzi growth-3: 66; 3T3 cytotox: 4; 3T3 cytotox 2: 27

What do the screens show for `COc1ccc(CNC(=O)C[C@@H]2CC[C@H]3[C@@H](COc4ccc(NC(=O)C(C)C)cc4C(=O)N3C)O2)cc1`?
C diff HTS: -1; T cruzi growth-1: 46; Pf Dd2 inh: -4

How did O=C(C1CCC1)N1CC[C@@H]2[C@H]1c1cc(Br)ccc1N[C@@H]2CO do in these assays?
C diff HTS: 6; Pf Dd2 inh: -59

What do the screens show for `C[C@@H]1CN([C@@H](C)CO)S(=O)(=O)c2ccc(-c3ccncc3)cc2O[C@H]1CN(C)Cc1cncnc1`?
C diff HTS: 1; T cruzi growth-1: 108*; Pf Dd2 inh: 6; T cruzi growth-2: 104*; T cruzi growth-3: 104*; 3T3 cytotox: 3; 3T3 cytotox 2: 45*

Results for COCc1cn([C@H]2C[C@@H]3O[C@H](CO)CC[C@@H]3O[C@@H]2CCc2ccc(-c3ccc(OC)cc3)cc2)nn1 ?
C diff HTS: 2; Pf Dd2 inh: -38

How did CO[C@H]1CN(C)C(=O)c2cc(NC(=O)CC(F)(F)F)ccc2OC[C@@H](C)N(S(=O)(=O)c2cn(C)cn2)C[C@@H]1C do in these assays?
C diff HTS: 0; Pf Dd2 inh: 52

How did C[C@H](CO)N1C[C@H](C)[C@H](CN(C)C(=O)c2ccccc2)OCCCC[C@H](C)Oc2ccc(NS(=O)(=O)c3ccc(Cl)cc3)cc2C1=O do in these assays?
C diff HTS: -8; T cruzi growth-1: 101*; Pf Dd2 inh: 32; T cruzi growth-2: 91; T cruzi growth-3: 34; 3T3 cytotox: -8; 3T3 cytotox 2: 6

How did COc1ccc2c3c(n(C)c2c1)[C@@H](CO)N(C(=O)NC(C)C)CC31CCN(C(C)=O)CC1 do in these assays?
C diff HTS: -4; Pf Dd2 inh: -17

What do the screens show for `C[C@@H]1CN([C@H](C)CO)C(=O)c2cc(C#Cc3ccccc3)cnc2O[C@@H]1CN(C)Cc1ccccn1`?
C diff HTS: 4; T cruzi growth-1: 36; Pf Dd2 inh: -9

What do the screens show for `COc1ccc(S(=O)(=O)Nc2ccc3c(c2)C(=O)N([C@@H](C)CO)C[C@@H](C)[C@H](CN(C)Cc2ccc(C(=O)Nc4ccccc4N)cc2)OCCCC[C@@H](C)O3)cc1`?
C diff HTS: 1; T cruzi growth-1: 62; Pf Dd2 inh: inconclusive

How did C[C@@H]1CCCCO[C@H](CN(C)C)[C@H](C)CN([C@H](C)CO)C(=O)c2cc(NC(=O)Cc3ccccc3)ccc2O1 do in these assays?
C diff HTS: 2; T cruzi growth-1: -20; Pf Dd2 inh: -5

Results for C[C@@H]1CN([C@@H](C)CO)C(=O)c2cc(NC(=O)Nc3ccc(F)cc3)ccc2O[C@@H]1CN(C)Cc1ccc(-c2ccccc2)cc1 ?
C diff HTS: 77; T cruzi growth-1: 94*; Pf Dd2 inh: -2; T cruzi growth-2: 96*; T cruzi growth-3: 87; 3T3 cytotox: 57*; 3T3 cytotox 2: 102*

How did COc1ccccc1NC(=O)N1CCCCN2[C@H](C1)[C@@H](c1ccc(-c3cccc(F)c3)cc1)[C@@H]2CO do in these assays?
C diff HTS: 25; T cruzi growth-1: 59; Pf Dd2 inh: -58

Results for C[C@H]1CN([C@@H](C)CO)S(=O)(=O)c2ccc(/C=C/c3ccccc3)cc2O[C@H]1CN(C)C(=O)Nc1cc(F)ccc1F ?
C diff HTS: 1; Pf Dd2 inh: -60

What do the screens show for `CC(C)NC(=O)Nc1ccc2c(c1)C(=O)N([C@@H](C)CO)C[C@H](C)[C@H](CN(C)S(=O)(=O)c1cn(C)cn1)OCCCC[C@H](C)O2`?
C diff HTS: -1; T cruzi growth-1: -30; Pf Dd2 inh: 18

What do the screens show for `CO[C@@H](CN(C)S(=O)(=O)c1ccc(Cl)cc1)[C@@H](C)CN([C@@H](C)CO)S(=O)(=O)c1cccc(Cl)c1`?
T cruzi growth-1: 85; Pf Dd2 inh: 3

How did CC(=O)N1[C@@H]2c3ccc(/C=C/c4ccccc4)c(=O)n3C[C@H]1[C@H](CO)[C@H]2C(=O)N(C)C do in these assays?
C diff HTS: 6; T cruzi growth-1: active; T cruzi growth-2: 76; T cruzi growth-3: 17; 3T3 cytotox: 1; 3T3 cytotox 2: 4
